According to the supplement of paper PMC8728848:
Many of the other results were omitted from the sample, so the strongest signals are more common in it than they were.

Key:
Assay in all cases: glycan array binding signal (z-score within array); higher = stronger binding
Conditions in all cases: glycan notation: IUPAC condensed, linker removed
[1] = molecular target: Fuc(a1-2)Gal(b1-3)GalNAc(a1-3)[Fuc(a1-2)]Gal(b1-4)GlcNAc
Method in brief: (§1)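 Columns mapping to the same glycan were averaged after glycan names were converted to IUPAC-condensed notation. The data come from 3228 arrays in the Consortium for Functional Glycomics database, limited to those with an available protein sequence. Binding is reported as a within-array Z-score averaged across arrays of one protein sequence and across linkers.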

[2] = molecular target: Fuc(a1-2)Gal(b1-3)GlcNAc(b1-2)Man(a1-3)[Fuc(a1-2)Gal(b1-3)GlcNAc(b1-2)Man(a1-6)]Man(b1-4)GlcNAc(b1-4)[Fuc(a1-6)]GlcNAc
Method in brief: as §1

[3] = molecular target: Fuc(a1-2)Gal(b1-3)GlcNAc(b1-3)Gal(b1-4)Glc
Method in brief: as §1

Fuc(a1-2)Gal(b1-4)Glc = molecular target: Fuc(a1-2)Gal(b1-4)Glc
Method in brief: as §1

[4] = molecular target: Fuc(a1-2)Gal3S(b1-4)GlcNAc
Method in brief: as §1

[5] = molecular target: Fuc(a1-2)Gal6S(b1-4)Glc6S
Method in brief: as §1

[6] = molecular target: Fuc(a1-2)[GalNAc(a1-4)]Gal(b1-4)GlcNAc
Method in brief: as §1

[7] = molecular target: Fuc(a1-3)[Gal(b1-4)]GlcNAc
Method in brief: as §1

Gal(a1-3)Gal(b1-3)GlcNAc = molecular target: Gal(a1-3)Gal(b1-3)GlcNAc
Method in brief: as §1

[8] = molecular target: Gal(a1-3)Gal(b1-3)[Fuc(a1-4)]GlcNAc(b1-2)Man(a1-3)[Gal(a1-3)Gal(b1-3)[Fuc(a1-4)]GlcNAc(b1-2)Man(a1-6)]Man(b1-4)GlcNAc(b1-4)GlcNAc
Method in brief: as §1

Gal(a1-4)Gal(b1-4)Glc = molecular target: Gal(a1-4)Gal(b1-4)Glc
Method in brief: as §1

[9] = molecular target: Gal(b1-3)GlcNAc(b1-2)[Gal(b1-3)GlcNAc(b1-6)]Man(a1-6)[Gal(b1-3)GlcNAc(b1-2)Man(a1-3)]Man(b1-4)GlcNAc(b1-4)GlcNAc
Method in brief: as §1

[10] = molecular target: Gal(b1-3)GlcNAc(b1-3)Gal(b1-3)GlcNAc
Method in brief: as §1

[11] = molecular target: Gal(b1-3)GlcNAc(b1-3)Gal(b1-4)GlcNAc(b1-3)Gal(b1-4)GlcNAc(b1-2)[Gal(b1-3)GlcNAc(b1-3)Gal(b1-4)GlcNAc(b1-3)Gal(b1-4)GlcNAc(b1-6)]Man(a1-6)[Gal(b1-3)GlcNAc(b1-3)Gal(b1-4)GlcNAc(b1-3)Gal(b1-4)GlcNAc(b1-2)Man(a1-3)]Man(b1-4)GlcNAc(b1-4)[Fuc(a1-6)]GlcNAc
Method in brief: as §1

[12] = molecular target: Gal(b1-3)[Fuc(a1-4)]GlcNAc(b1-3)Gal(b1-4)GlcNAc
Method in brief: as §1

[13] = molecular target: Gal(b1-3)[Neu5Ac(a2-6)]GlcNAc(b1-4)Gal(b1-4)Glc
Method in brief: as §1

[14] = molecular target: Gal(b1-3)[Neu5Ac(b2-6)]GalNAc
Method in brief: as §1

[15] = molecular target: Gal(b1-4)GalNAc(b1-3)[Fuc(a1-2)]Gal(b1-4)GlcNAc
Method in brief: as §1

[16] = molecular target: Gal(b1-4)GlcNAc(a1-6)Gal(b1-4)GlcNAc
Method in brief: as §1

Gal(b1-4)GlcNAc(b1-2)Man = molecular target: Gal(b1-4)GlcNAc(b1-2)Man
Method in brief: as §1

[17] = molecular target: Gal(b1-4)GlcNAc(b1-2)[Gal(b1-4)GlcNAc(b1-4)]Man(a1-3)[Gal(b1-4)GlcNAc(b1-2)Man(a1-6)]Man(b1-4)GlcNAc(b1-4)GlcNAc
Method in brief: as §1

[18] = molecular target: Gal(b1-4)GlcNAc(b1-2)[Gal(b1-4)GlcNAc(b1-4)]Man(a1-3)[GlcNAc(b1-4)][Gal(b1-4)GlcNAc(b1-2)[Gal(b1-4)GlcNAc(b1-6)]Man(a1-6)]Man(b1-4)GlcNAc(b1-4)GlcNAc
Method in brief: as §1

[19] = molecular target: Gal(b1-4)GlcNAc(b1-2)[Gal(b1-4)GlcNAc(b1-6)]Man(a1-6)[Gal(b1-4)GlcNAc(b1-2)Man(a1-3)]Man(b1-4)GlcNAc(b1-4)GlcNAc
Method in brief: as §1

[20] = molecular target: Gal(b1-4)GlcNAc(b1-2)[Gal(b1-4)GlcNAc(b1-6)]Man(a1-6)[Gal(b1-4)GlcNAc(b1-2)Man(a1-3)]Man(b1-4)GlcNAc(b1-4)[Fuc(a1-6)]GlcNAc
Method in brief: as §1

[21] = molecular target: Gal(b1-4)GlcNAc(b1-2)[Gal(b1-4)GlcNAc(b1-6)]Man(a1-6)[GlcNAc(b1-4)][Gal(b1-4)GlcNAc(b1-2)[Gal(b1-4)GlcNAc(b1-4)]Man(a1-3)]Man(b1-4)GlcNAc(b1-4)[Fuc(a1-6)]GlcNAc
Method in brief: as §1

[22] = molecular target: Gal(b1-4)GlcNAc(b1-3)Gal(b1-4)GlcNAc(b1-2)[Gal(b1-4)GlcNAc(b1-3)Gal(b1-4)GlcNAc(b1-6)]Man(a1-6)[Gal(b1-4)GlcNAc(b1-3)Gal(b1-4)GlcNAc(b1-2)Man(a1-3)]Man(b1-4)GlcNAc(b1-4)[Fuc(a1-6)]GlcNAc
Method in brief: as §1

[23] = molecular target: Gal(b1-4)GlcNAc(b1-3)Gal(b1-4)GlcNAc(b1-3)Gal(b1-4)GlcNAc(b1-2)Man(a1-3)[Gal(b1-4)GlcNAc(b1-3)Gal(b1-4)GlcNAc(b1-3)Gal(b1-4)GlcNAc(b1-2)Man(a1-6)]Man(b1-4)GlcNAc(b1-4)[Fuc(a1-6)]GlcNAc
Method in brief: as §1

[24] = molecular target: Gal(b1-4)GlcNAc(b1-3)Gal(b1-4)GlcNAc(b1-3)Gal(b1-4)GlcNAc(b1-2)[Gal(b1-4)GlcNAc(b1-3)Gal(b1-4)GlcNAc(b1-3)Gal(b1-4)GlcNAc(b1-6)]Man(a1-6)[Gal(b1-4)GlcNAc(b1-3)Gal(b1-4)GlcNAc(b1-3)Gal(b1-4)GlcNAc(b1-2)Man(a1-3)]Man(b1-4)GlcNAc(b1-4)[Fuc(a1-6)]GlcNAc
Method in brief: as §1

[25] = molecular target: Gal(b1-4)GlcNAc(b1-3)Gal(b1-4)GlcNAc(b1-3)Gal(b1-4)GlcNAc(b1-3)Gal(b1-4)GlcNAc(b1-2)Man(a1-3)[Gal(b1-4)GlcNAc(b1-3)Gal(b1-4)GlcNAc(b1-3)Gal(b1-4)GlcNAc(b1-3)Gal(b1-4)GlcNAc(b1-2)Man(a1-6)]Man(b1-4)GlcNAc(b1-4)[Fuc(a1-6)]GlcNAc
Method in brief: as §1

[26] = molecular target: Gal(b1-4)GlcNAc(b1-3)Gal(b1-4)GlcNAc(b1-3)Gal(b1-4)GlcNAc(b1-3)Gal(b1-4)GlcNAc(b1-2)[Gal(b1-4)GlcNAc(b1-3)Gal(b1-4)GlcNAc(b1-3)Gal(b1-4)GlcNAc(b1-3)Gal(b1-4)GlcNAc(b1-6)]Man(a1-6)[Gal(b1-4)GlcNAc(b1-3)Gal(b1-4)GlcNAc(b1-3)Gal(b1-4)GlcNAc(b1-3)Gal(b1-4)GlcNAc(b1-2)Man(a1-3)]Man(b1-4)GlcNAc(b1-4)[Fuc(a1-6)]GlcNAc
Method in brief: as §1

B1: Threefoil (Haloarcula marismortui) (protein)
chain: GSSHHHHHHHHHHSSGLVPRGSHMGDGYYKLVARHSGKALDVENASTSDGANVIQYSYSGGDNQQWRLVDLGDGYYKLVARHSGKALDVENASTSDGANVIQYSYSGGDNQQWRLVDLGDGYYKLVARHSGKALDVENASTSDGANVIQYSYSGGDNQQWRLVDL
- glycan array binding signal (z-score) [1]: -0.165
- glycan array binding signal (z-score) [2]: 0.056
- glycan array binding signal (z-score) [3]: -0.192
- glycan array binding signal (z-score) (Fuc(a1-2)Gal(b1-4)Glc): -0.107
- glycan array binding signal (z-score) [4]: -0.199
- glycan array binding signal (z-score) [5]: -0.153
- glycan array binding signal (z-score) [6]: -0.341
- glycan array binding signal (z-score) [7]: -0.151
- glycan array binding signal (z-score) (Gal(a1-3)Gal(b1-3)GlcNAc): -0.298
- glycan array binding signal (z-score) [8]: -0.217
- glycan array binding signal (z-score) (Gal(a1-4)Gal(b1-4)Glc): 0.139
- glycan array binding signal (z-score) [9]: 0.155
- glycan array binding signal (z-score) [10]: -0.266
- glycan array binding signal (z-score) [11]: 0.426
- glycan array binding signal (z-score) [12]: 0.307
- glycan array binding signal (z-score) [13]: -0.13
- glycan array binding signal (z-score) [14]: -0.229
- glycan array binding signal (z-score) [15]: -0.231
- glycan array binding signal (z-score) [16]: 0.067
- glycan array binding signal (z-score) (Gal(b1-4)GlcNAc(b1-2)Man): -0.105
- glycan array binding signal (z-score) [17]: 3.48
- glycan array binding signal (z-score) [18]: 8.13
- glycan array binding signal (z-score) [19]: 0.527
- glycan array binding signal (z-score) [20]: 3.39
- glycan array binding signal (z-score) [21]: 6.8
- glycan array binding signal (z-score) [22]: 6.34
- glycan array binding signal (z-score) [23]: 6.67
- glycan array binding signal (z-score) [24]: 9.87
- glycan array binding signal (z-score) [25]: 3.74
- glycan array binding signal (z-score) [26]: 7.31
